# Assay outcomes deposited in PubChem BioAssay by Buhrlage Lab, Dana-Farber Cancer Institute and Novartis Institutes for BioMedical Research (Cambridge, Mass).
# This is a sample that favours compounds with a hit; in the whole collection about 4.9% have one here.
# USP7 block: inhibitors of human USP7 deubiquitinase | Ubiquitin carboxyl-terminal hydrolase 7 (Homo sapiens), Q93009 | purified USP7, Ub-rhodamine cleavage fluorescence | inhibition, % at 20 µM | 47,000 compounds, 0.3% hits | AID 1645854, 2021
# Target sequence (Q93009 whole entry, looked up): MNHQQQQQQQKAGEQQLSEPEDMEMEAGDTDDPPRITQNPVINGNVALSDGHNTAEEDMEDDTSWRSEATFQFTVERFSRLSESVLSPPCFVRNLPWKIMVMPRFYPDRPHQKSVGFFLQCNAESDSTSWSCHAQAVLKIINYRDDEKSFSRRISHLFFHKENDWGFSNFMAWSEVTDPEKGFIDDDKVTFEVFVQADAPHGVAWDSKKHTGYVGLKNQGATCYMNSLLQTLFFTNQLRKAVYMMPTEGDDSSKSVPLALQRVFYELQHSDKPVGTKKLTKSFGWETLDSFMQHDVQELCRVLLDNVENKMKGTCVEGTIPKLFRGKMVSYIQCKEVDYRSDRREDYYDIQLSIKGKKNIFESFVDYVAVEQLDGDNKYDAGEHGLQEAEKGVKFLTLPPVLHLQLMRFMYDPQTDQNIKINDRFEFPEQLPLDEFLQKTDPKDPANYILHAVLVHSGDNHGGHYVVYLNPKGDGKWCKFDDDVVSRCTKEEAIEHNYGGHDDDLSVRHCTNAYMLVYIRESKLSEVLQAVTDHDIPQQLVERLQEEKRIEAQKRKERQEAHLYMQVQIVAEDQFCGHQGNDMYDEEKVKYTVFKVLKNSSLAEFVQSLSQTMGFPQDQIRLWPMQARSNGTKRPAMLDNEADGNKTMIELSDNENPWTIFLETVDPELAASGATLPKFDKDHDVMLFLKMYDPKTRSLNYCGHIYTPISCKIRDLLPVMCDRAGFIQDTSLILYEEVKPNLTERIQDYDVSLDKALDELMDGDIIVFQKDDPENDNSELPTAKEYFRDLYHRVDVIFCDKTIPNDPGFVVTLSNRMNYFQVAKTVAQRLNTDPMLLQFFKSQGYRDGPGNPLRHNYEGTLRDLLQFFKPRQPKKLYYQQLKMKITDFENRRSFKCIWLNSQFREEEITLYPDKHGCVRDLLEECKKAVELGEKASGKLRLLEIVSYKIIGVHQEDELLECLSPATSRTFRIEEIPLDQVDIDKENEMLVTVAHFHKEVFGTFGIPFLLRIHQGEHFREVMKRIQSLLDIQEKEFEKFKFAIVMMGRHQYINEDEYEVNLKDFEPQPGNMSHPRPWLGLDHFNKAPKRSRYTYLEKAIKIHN
# USP10 inh: inhibitors of human USP10 deubiquitinase | Ubiquitin carboxyl-terminal hydrolase 10 (Homo sapiens), Q14694 | purified USP10, Ub-rhodamine fluorescence, 60 min | inhibition, % at 20 µM | 47,000 compounds, 1.1% hits | AID 1645856, 2021
# OTUD3 block: inhibitors of human OTUD3 deubiquitinase | AID 1645858, 2021 | inhibition, % at 25 µM | OTU domain-containing protein 3 (Homo sapiens), Q5T2D3 | 47,000 compounds, 0.7% hits | purified OTUD3, Ub-rhodamine fluorescence, 2 h
# UCHL1 block: inhibitors of human UCHL1 deubiquitinase | purified UCHL1, Ub-rhodamine cleavage fluorescence | Ubiquitin carboxyl-terminal hydrolase isozyme L1 (Homo sapiens), P09936 | 47,000 compounds, 0.2% hits | inhibition, % at 20 µM
# USP8 block: inhibitors of human USP8 deubiquitinase; 47,000 compounds, 4.2% hits; purified USP8, Ub-rhodamine cleavage fluorescence, 30 min; Ubiquitin carboxyl-terminal hydrolase 8 (Homo sapiens), P40818; inhibition, % at 20 µM; AID 1645853, 2021
# A number is an active result; – = inactive. Rule as the data show it: active = inhibition above about 30%; inactive = the rest.
SMILES,USP7 block,USP10 inh,OTUD3 block,UCHL1 block,USP8 block
O=C(CCC(=O)c1ccc(F)cc1)Nc1cccc(S(=O)(=O)Nc2cccc(Cl)c2)c1,–,32.1,–,–,–
CCOC(=O)c1noc2ncnc(NCc3cccc(OC)c3)c12,–,–,–,–,70
CCc1noc(-c2ccn3c(CC(=O)Nc4ccccc4)nnc3c2)n1,–,–,–,–,–
O=C(c1cn(Cc2ccccc2)nc1-c1cccnc1)N1CCCc2ccccc21,–,–,–,–,–
CC(C)CCNC(=O)c1cccc(-c2cnc(NC3CCCCC3)nc2)c1,–,–,–,–,–
COc1ccc(CC(=O)OCC(=O)N2c3ccccc3NC(=O)C2(C)C)cc1,–,–,–,–,32.9
O=C(Cc1cccc(F)c1)N1CCC(c2[nH]nc3nccnc23)CC1,–,–,–,–,–
Cc1cc(NC(=O)C2CCC3(CC2)CN(C)C(=O)c2ccccc2O3)nn1C (stereo not drawn),–,–,–,–,–
O=C(c1ccccn1)N1CCC2(CC1)CC1(CO2)Nc2ccccc2-n2cccc21 (stereo not drawn),–,–,–,–,77
Cc1nc(Nc2ccc(Cl)cn2)sc1C(=O)NCc1ccccn1,–,–,–,–,50
O=C(Nc1ccc(F)cc1F)C1CC(=O)N(Cc2ccccc2)C1 (stereo not drawn),–,–,–,–,–
CC(C)CCCCCCCCCCCC(=O)O,–,30,–,–,–
O=C(Cn1c(=O)n(Cc2ccc(C(=O)NCc3ccco3)cc2)c(=O)c2ccccc21)Nc1ccc2c(c1)OCCO2,–,41.0,–,–,74.4
COc1ccc(NC(=O)c2sc3nc(-c4cccc([N+](=O)[O-])c4)cn3c2C)cc1OC,–,–,–,–,–
CC(=O)c1csc(-c2cc(C)on2)n1,–,–,–,–,–
CC(C)=CCC/C(C)=C/CC/C(C)=C/Cc1c(C)cc(O)cc1O,–,–,–,–,–
c1ccc2c(c1)CCN(c1ncnc3sc4c(c13)CCCC4)C2,–,–,–,–,–
COc1ccc(CCNCc2cc3c(C)nn(-c4ccc(Cl)cc4)c3[nH]c2=O)cc1OC,–,–,–,–,78.0
COc1ccc(NC(=O)c2ccc(-n3nnnc3SC)cc2)cc1Cl,–,–,87,–,–
c1ccc2c(N3CCCC3)nnc(-c3nc(C4CC4)no3)c2c1,–,–,–,–,–
CCn1c(CCc2ccccc2NS(=O)(=O)c2cccc(C#N)c2)nc2ccccc21,–,–,–,–,–
Cn1nc(C(=O)N2CCC(c3ccccc3)C2)c2c1-c1ccsc1CC2 (stereo not drawn),–,–,–,–,73.5
COc1ccc(Cl)cc1NC(=O)CSc1nnc(Cc2cccn2C)n1CCc1ccccc1,–,–,–,–,–
O=C(COC(=O)c1ccc(Cl)s1)c1ccc2[nH]c(=O)[nH]c2c1,–,–,–,–,32
O=C(NCc1ccc(Cl)cc1)[C@@H]1Cc2nc[nH]c2CN1Cc1ccc(Cl)cc1,–,–,–,–,50
SMILES,USP7 block,USP10 inh,OTUD3 block,UCHL1 block,USP8 block
O=c1[nH]c(C2CCN(S(=O)(=O)c3ccc(S(=O)(=O)N4CCOCC4)cc3)CC2)nc2c1nnn2Cc1cccc(F)c1,–,–,–,–,–
Cc1ccc2nc(-c3cccc(NC(=O)C(C)C)c3)[nH]c2c1,–,–,–,–,65
Cc1ccc(-c2n[nH]n3c2nc(=O)c2ccc(C(=O)NCc4ccco4)cc23)cc1,–,–,–,–,–
O=C(N[C@@H](Cc1ccccc1)c1nc2ccccc2[nH]1)c1ccncc1,–,–,–,–,–
Cc1ccc(S(=O)(=O)Nc2cccc(Cl)c2)cc1NC(=O)CCc1ccccc1,–,–,–,–,–
CC(OC(=O)CCc1nc2ccccc2[nH]c1=O)C(=O)Nc1cccc(Cl)c1Cl (stereo not drawn),–,–,–,–,–
COc1c2nc3ccccc3oc-2cc(=O)c1OC,–,–,–,–,57.8
O=C(Cn1cc(-c2ccccc2)c2ncn(C3CC3)c(=O)c21)NCc1ccc2c(c1)OCO2,–,–,–,–,41.0
O=C(O)CNC(=O)c1ccc2nc(-n3cccc3)sc2c1,–,–,–,–,–
COc1ccc(NC(=O)CC(c2cccs2)N2Cc3ccccc3C2=O)cc1OC (stereo not drawn),–,–,–,–,–
Cc1ccccc1NC(=O)Cn1c(C)ncc(C(=O)NC2CC2)c1=O,–,–,–,–,–
O=c1[nH]c(C2CCN(S(=O)(=O)c3ccccc3)CC2)nc2c1nnn2Cc1c(Cl)cccc1Cl,–,32,–,–,–
COc1ccc(-c2nn(-c3ccccc3)c3[nH]c(=O)c(CNCc4cccs4)cc23)cc1OC,–,–,–,–,78
Cc1ccc(CNC(=O)c2cnc3ccccc3n2)cc1,–,–,30,–,–
O=C(CNC(=O)c1ccc2nc(-n3cccc3)sc2c1)NCc1cccc(Cl)c1,–,–,–,–,69
CC1CSc2ccc(S(=O)(=O)Nc3cccc(F)c3)cc2NC1=O (stereo not drawn),–,–,–,–,–
c1nc2onc(C3CCCC3)c2cc1-c1nnc(C2CC2)o1,–,–,–,–,–
COc1cccc(C(=O)Nc2ccc3nc(N4CCN(c5ncccn5)CC4)cc(C)c3c2)c1OC,–,–,–,–,58.6
NS(=O)(=O)c1cccc(NC(=O)/C=C/c2cn(-c3ccccc3)nc2-c2cccc([N+](=O)[O-])c2)c1,–,62.6,–,–,71.3
O=C(COC(=O)c1cc(S(=O)(=O)N2CCCC2)ccc1O)NC1CCCC1,–,–,–,–,–
Cc1nn(-c2ccccc2)c2[nH]c(=O)c(CNCc3ccccc3Cl)cc12,–,–,–,–,72
COc1ccc(-c2oc3ncnc(NCc4ccco4)c3c2-c2ccc(OC)cc2)cc1,–,–,–,–,–
Cc1ccc(C(=O)CCC(=O)OCC(=O)c2ccc3[nH]c(=O)[nH]c3c2)cc1,–,–,–,–,–
Cc1nn(-c2ccccc2)c2[nH]c(=O)c(CNCC3CCCO3)cc12 (stereo not drawn),–,–,–,–,–
O=C(/C=C/c1cn(-c2ccccc2)nc1-c1cc2ccccc2o1)c1ccc(N2CCOCC2)cc1,–,–,–,–,–
O=C(Nc1ccc2c(c1)OCO2)c1ccc2nc(C(F)(F)F)sc2c1,–,–,–,–,54.7
Cc1c(Cl)cccc1NC(=O)Cn1cc(C(=O)C2CC2)c2ccccc21,35.7,48.9,–,–,86.5
CC1CC(=O)c2cnc(NCCCN3CCOCC3)nc2C1 (stereo not drawn),–,–,–,–,–
Cc1ccc2c(c1)CCCN2C(=O)c1cn(Cc2ccccc2)nc1-c1cccnc1,–,–,–,–,53.4
